Screens as filed in PubChem.
In the library only some 3.5% were active in any assay of this set; here they are far more common.
Mtb FBA inh: Mtb fructose-bisphosphate aldolase inhibition | purified M. tuberculosis FBA, fluorescence read-out | inhibition, % at 1 µM | 2.3% of 360,000 active | AID 588726; in the data active means inhibition above about 27%;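 further: 0% = vehicle and 100% = reference inhibitor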
Rv3671c inh: inhibitors of M. tuberculosis serine protease Rv3671c | P9WHR9 | inhibition, % at 5.96 µM | 0.048% of 320,000 active; in the data active means inhibition above about 38%;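 further: extracellular domain of Rv3671c used as enzyme; 0% = enzyme with DMSO and 100% = no enzyme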
Target sequence (P9WHR9 whole entry, looked up, the tested form may be a part): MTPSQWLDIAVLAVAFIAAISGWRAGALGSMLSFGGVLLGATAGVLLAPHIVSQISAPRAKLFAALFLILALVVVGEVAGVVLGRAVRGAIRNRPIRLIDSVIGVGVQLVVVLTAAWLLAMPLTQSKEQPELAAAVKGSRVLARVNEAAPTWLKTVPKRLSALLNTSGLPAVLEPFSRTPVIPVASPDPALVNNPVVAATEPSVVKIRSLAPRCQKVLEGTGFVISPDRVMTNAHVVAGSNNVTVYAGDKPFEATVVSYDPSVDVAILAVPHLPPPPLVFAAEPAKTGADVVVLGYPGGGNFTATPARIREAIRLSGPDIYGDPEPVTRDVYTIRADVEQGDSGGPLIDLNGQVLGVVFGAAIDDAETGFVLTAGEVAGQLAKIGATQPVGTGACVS
GDH-TPI inh: inhibits GDH-TPI coupling enzymes, artifact for Mtb FBA screen; 1.2% of 360,000 active; inhibition, % at 4.8 µM; AID 588335; GDH-TPI coupled enzyme counterscreen, NADH absorbance; in the data active means inhibition above about 30%;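 further: 0% = DMSO wells and 100% = wells lacking the enzyme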
Mtb UGM inh: blocks M. tuberculosis UGM enzyme. P9WIQ1. purified UGM, fluorescence polarization probe displacement. inhibition, % at 10 µM. 0.06% of 320,000 active. AID 504406; in the data active means inhibition above about 10%, passing the limit was not always enough; inconclusive means no clear call, values can overlap the other calls
Mtb bLac sens: beta-lactam sensitization of Mtb H37Rv; inhibition, % at 25 µM; 0.27% of 330,000 active; M. tuberculosis H37Rv growth with meropenem, percent inhibition; call rule not given here;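 further: growth measured after seven days incubation then overnight dye step; 0% = bacteria only wells and 100% = bacteria with antibiotic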
Starred values were filed as active, the others as inactive; ? = inconclusive; nt = no result shown; + = active, no number.

SMILES	Mtb FBA inh	Rv3671c inh	GDH-TPI inh	Mtb UGM inh	Mtb bLac sens
CC(Oc1ccc(Cl)cc1Cl)C(=O)NCCN1CCOCC1 (stereo not drawn)	-2	-11	1	0	-4
COc1ccc(Oc2c(C)oc3c(CN4CCOCC4)c(O)ccc3c2=O)cc1	20	-6	24	0	-6
NC(=O)C1CCN(C(=O)c2ccc3ncsc3c2)CC1	-2	nt	4	nt	nt
Cc1c(O)c(CN2CCCCC2)cc2c3c(c(=O)oc12)CCC3	+	-5	22	0	-12
N#CC1(NC(=O)CN2C(=O)NC(Cc3c[nH]c4ccccc34)C2=O)CCCCC1 (stereo not drawn)	1	6	7	-2	-7
CCOC(=O)c1c(C)[nH]c(C(=O)OCC(=O)N(C)CC(=O)Nc2ccccc2Cl)c1C	-1	-4	1	1	-6
Cc1ccc(-c2cn3cccnc3n2)cc1NC(=O)c1c(-c2ccccc2Cl)noc1C	+	-3	16	-1	10
CC(Cc1ccsc1)NC(=O)CCc1nnc(COc2ccccc2)o1 (stereo not drawn)	2	5	10	-3	-2
CSc1ccccc1NC(=O)c1cnc2scc(C)n2c1=O	-1	-3	28	-1	-2
Cn1cnnc1SC/C(O)=C(\C#N)c1nc2ccccc2[nH]1	-1	2	28	2	-8
CCOC(=O)CCSc1nc(C)c2cc(C)c(C)cc2n1	2	4	-3	0	96
Cc1ccc(S(=O)(=O)Nc2ccc(Nc3nccn4c(-c5ccccc5Oc5ccccc5)cnc34)cc2)cc1	2	nt	20	nt	nt
Cn1c2ccccc2c(=O)c2cc(C#Cc3ccccn3)ccc21	186*	-9	26	-1	2
C=CCOC(=O)COc1ccc2c(C)c(CC)c(=O)oc2c1	64*	-12	-2	0	99
Clc1ccc2nc3ccccn3c2c1	178*	4	8	-5	81
N#Cc1nc(-c2cccs2)oc1NCc1ccc(Cl)cc1	+	3	7	1	-6
CN(C(=O)COC(=O)c1ccc(Cl)cc1N)C1CCS(=O)(=O)C1 (stereo not drawn)	67*	-3	5	1	-15
Cc1cc(C)c(NC(=O)CN(C)CC(=O)N(C)CC(=O)Nc2c(Cl)cccc2Cl)c(C)c1	2	3	4	nt	1
Cc1cccc(OCCSc2nc(N)cc(N)n2)c1	-6	-2	4	-2	0
Cc1ccc(C)c(S(=O)(=O)Nc2ccc(S(=O)(=O)Nc3ncccn3)cc2)c1	-4	2	1	0	-3
Cc1cc(NCCCO)n2c(nc3ccccc32)c1C#N	181*	9	10	4	-9
COc1cccc(-c2cc(-c3cccnc3)c(C#N)c(N)n2)c1	+	-6	32*	-3	0
COc1cc(/C=C/c2ccc3cccc([N+](=O)[O-])c3n2)ccc1OCC(=O)O	-3	15	45*	1	nt
CCOc1ccc2cc(C(=O)c3ccccc3)c(=O)oc2c1	2	-1	41*	2	9
O=C(CSc1nn(-c2ccc(Cl)cc2)c(=S)s1)NCC1CCCO1 (stereo not drawn)	6	2	3	1	73
SMILES	Mtb FBA inh	Rv3671c inh	GDH-TPI inh	Mtb UGM inh	Mtb bLac sens
COc1ccc(Oc2ccc(N/C=C3\CCCC3=O)cc2)cc1	-3	4	40*	-4	68
CC(=O)c1ccc(N2CCN(C(=O)CCCn3c(=O)[nH]c4ccc(Br)cc4c3=O)CC2)cc1	-2	2	32*	4	24
Cc1cccn2c(=O)c3cc(C#N)c(=NC(=O)c4cccs4)n(CCCOC(C)C)c3nc12	+	-1	12	2	2
COc1ccccc1NC(=O)c1sc2nc(Cc3ccccc3)cc(C(F)(F)F)c2c1N	1	-2	8	30*	0
Cc1ccc(CNC(=O)c2c(-c3ccccc3)sc3ccccc23)o1	-1	0	13	0	40
CCN(CC)Cc1nc2c(c(=O)[nH]1)C(CC)(CC)Cc1ccccc1-2	3	3	11	1	97
O=C(Nc1ccccc1[N+](=O)[O-])c1cc2ccccc2nc1Cl	0	0	-5	-3	1
Cc1cc(C(=O)Nc2nnc(-c3ccccc3)s2)no1	-3	-9	32*	4	nt
Cc1c(Cc2ccccc2)c(=O)oc2cc(OCC(=O)N3CCC(C(=O)O)CC3)ccc12	148*	2	32*	-1	-5
Cc1cc(=O)[nH]c(NN=Cc2c(Cl)cccc2Cl)n1	-2	nt	17	nt	nt
N#CC1(C#N)COC23CCCCC2C1(C#N)C(=N)O3 (stereo not drawn)	26	4	-2	4	-13
Cc1ccc(C(=O)NCc2ccc3c(c2)OCO3)c(C)c1	153*	0	4	-1	6
Cc1ccc2nc(SCC(=O)c3ccc(O)cc3O)[nH]c2c1	7	-24	51*	1	-6
N#CCSc1nc2cc(C(=O)N3CCC(C(N)=O)CC3)ccc2c2nc3ccccc3n12	1	1	32*	3	-6
O=C(CC(=O)c1ccccc1)Nc1cc([N+](=O)[O-])ccc1Cl	0	9	31*	2	0
CCOc1ccc(/C=C/C(O)=C2/C(=O)N(C)C3(C)CC2c2ccccc2O3)cc1OC (stereo not drawn)	3	12	39*	1	5
CC(C)CNC(=O)/C=C/C=C/c1ccc2c(c1)OCO2	8	-6	39*	nt	3
Clc1ccc2c(c1)[C@H]1OCC[C@H]1[C@@H](c1ccco1)N2	38*	5	6	1	1
CC(=O)Nc1cnc(-c2ccccc2C(F)(F)F)cn1	-3	nt	-1	nt	nt
CCn1c(=NC(=O)c2ccco2)sc2cccc(F)c21	3	-10	51*	-1	62
O=C(N/N=C/c1ccc(O)cc1)c1ccncc1	3	0	25	-2	6
CS(=O)(=O)Nc1ccc(C2=NN(C(=O)c3ccco3)C(c3cccc(F)c3)C2)cc1 (stereo not drawn)	3	-13	31*	1	3
Cc1cc2nc(CO)[nH]c2cc1C	5	3	3	-5	0
O=C(CSCC(=O)Nc1ccccc1)N/N=C/c1c(O)ccc2ccccc12	4	10	11	1	nt
Cc1ccc2[nH]c(-c3cccc(F)c3)cc(=O)c2c1	11	-10	15	-2	2
COc1ccc2c(c1)C(c1ccc([N+](=O)[O-])cc1)=NNC(c1ccco1)=N2	-1	-6	33*	-1	9
